# Data from PubChem BioAssay (EPA / NIEHS).
# Records with an inconclusive call do not appear. The source made the active and inactive calls. Rule for the calls, unless noted: active = hit-call score of the fitted dose curve at least 0.9, where 1 is the maximum; inconclusive = response in the unintended direction; inactive = score below 0.9.
# Tests used:
# [1] = target: Retinoic acid receptor RXR-alpha (Homo sapiens) (UniProt P19793); test: ATG_RXRa_TRANS: Attagene TRANS-FACTORIAL HepG2 Assay for human Retinoid X Receptor alpha (RXRa) (AID 2283012)
# Chain of Retinoic acid receptor RXR-alpha (Homo sapiens) (P19793 whole entry, looked up, the tested form may be a part): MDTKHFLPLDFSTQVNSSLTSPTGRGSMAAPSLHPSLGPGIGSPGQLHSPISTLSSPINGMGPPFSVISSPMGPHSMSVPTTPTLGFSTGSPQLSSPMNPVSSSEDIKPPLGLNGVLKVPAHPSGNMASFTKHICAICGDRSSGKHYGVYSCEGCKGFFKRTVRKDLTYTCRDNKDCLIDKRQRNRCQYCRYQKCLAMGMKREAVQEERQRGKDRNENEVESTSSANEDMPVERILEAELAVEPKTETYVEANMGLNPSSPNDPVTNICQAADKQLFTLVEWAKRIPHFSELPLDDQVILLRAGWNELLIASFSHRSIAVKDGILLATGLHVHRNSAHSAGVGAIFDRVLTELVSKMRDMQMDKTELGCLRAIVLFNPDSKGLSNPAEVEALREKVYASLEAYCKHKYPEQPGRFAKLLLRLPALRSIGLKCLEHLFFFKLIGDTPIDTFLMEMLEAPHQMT
# In short: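 Chimeric NR-GAL4 trans-activation in HepG2, 24 h treatment; reporter transcripts quantified by fluorescence on capillary electrophoresis, analysed for upward change from DMSO.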
# [2] = target: human Retinoid X Receptor beta (RXRb), RXRB (gene 6257) (UniProt P28702); test: ATG_RXRb_TRANS: Attagene TRANS-FACTORIAL HepG2 Assay for human Retinoid X Receptor beta (RXRb) (AID 2283013)
# Chain of human Retinoid X Receptor beta (RXRb), RXRB (gene 6257) (P28702 whole entry, looked up, the tested form may be a part): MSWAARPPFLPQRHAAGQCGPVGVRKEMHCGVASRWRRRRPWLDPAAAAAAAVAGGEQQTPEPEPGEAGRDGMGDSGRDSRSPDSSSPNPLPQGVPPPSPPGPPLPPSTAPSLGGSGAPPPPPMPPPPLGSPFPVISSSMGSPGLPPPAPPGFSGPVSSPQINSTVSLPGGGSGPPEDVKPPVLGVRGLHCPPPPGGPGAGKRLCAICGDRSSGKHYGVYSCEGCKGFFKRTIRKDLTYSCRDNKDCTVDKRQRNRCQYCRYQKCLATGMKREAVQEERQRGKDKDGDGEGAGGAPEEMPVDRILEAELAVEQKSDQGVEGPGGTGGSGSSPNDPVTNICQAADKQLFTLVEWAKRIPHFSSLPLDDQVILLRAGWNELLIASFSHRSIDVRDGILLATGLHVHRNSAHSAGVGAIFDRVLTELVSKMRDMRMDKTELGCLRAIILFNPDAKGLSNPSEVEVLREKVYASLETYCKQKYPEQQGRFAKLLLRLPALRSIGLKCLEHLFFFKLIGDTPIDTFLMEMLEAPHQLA
# In short: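 After a 24 h incubation with test chemical, transfected HepG2 cells carrying NR-Gal4 fusions and GAL4-UAS reporter transcription units yield RNA whose reporter cDNA is FAM-labelled, HpaI-cut and sized by capillary electrophoresis; increases over DMSO are scored.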
# [3] = target: human Thyroid Receptor alpha (THRa1), THRA (gene 7067) (UniProt P10827); test: ATG_THRa1_TRANS: Attagene TRANS-FACTORIAL HepG2 Assay for human Thyroid Receptor alpha (THRa1) (AID 2283014)
# Chain of human Thyroid Receptor alpha (THRa1), THRA (gene 7067) (P10827 whole entry, looked up, the tested form may be a part): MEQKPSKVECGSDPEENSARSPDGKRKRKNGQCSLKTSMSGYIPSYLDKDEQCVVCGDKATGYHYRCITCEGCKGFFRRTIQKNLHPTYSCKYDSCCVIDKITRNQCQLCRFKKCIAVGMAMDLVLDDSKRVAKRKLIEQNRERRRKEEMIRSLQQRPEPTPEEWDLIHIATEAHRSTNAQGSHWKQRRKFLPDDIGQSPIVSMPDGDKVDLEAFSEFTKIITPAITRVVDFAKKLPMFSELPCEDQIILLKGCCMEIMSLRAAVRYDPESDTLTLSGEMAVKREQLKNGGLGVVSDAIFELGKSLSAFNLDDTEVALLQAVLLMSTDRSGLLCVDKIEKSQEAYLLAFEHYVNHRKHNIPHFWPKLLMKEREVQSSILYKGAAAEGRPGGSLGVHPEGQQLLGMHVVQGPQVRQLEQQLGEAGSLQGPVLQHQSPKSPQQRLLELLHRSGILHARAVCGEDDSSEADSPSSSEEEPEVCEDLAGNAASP
# In short: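 HepG2 cells transiently transfected with multiplexed GAL4-UAS reporter units for exogenous chimeric THRa1-Gal4; reporter mRNA measured 24 h after dosing by RT-PCR, 6-FAM labelling, HpaI digestion and capillary electrophoresis. Gain-of-signal fitted versus DMSO baseline.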
# [4] = read-out: E-selectin (Homo sapiens) (UniProt P16581); test: BSK_3C_Eselectin: BioMAP Diversity Plus: 3C Assay for Eselectin Biomarker Activity (AID 2283015; active = hit-call score of the fitted dose curve at least 0.9, where 1 is the maximum; inactive = score below 0.9;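 for outcome: cell surface E-selectin protein quantified by ELISA 24 h after dosing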); settings: primary human endothelial cells (HUVEC); actives raise or lower the signal
# In short: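 Primary human umbilical vein endothelial cells (3C system) were dosed with chemical and cell-surface E-selectin measured by ELISA 24 h later. Bidirectional curve fitting used DMSO as negative control and baseline.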
# [5] = read-out: Interleukin-1 alpha (IL1a), IL1A (gene 3552); test: BSK_BE3C_IL1a: BioMAP Diversity Plus: BE3C Assay for Interleukin-1 alpha (IL1a) Biomarker Activity (AID 2283016; active = hit-call score of the fitted dose curve at least 0.9, where 1 is the maximum; inactive = score below 0.9); settings: primary human bronchial epithelial cells; actives raise or lower the signal
# In short: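 Measured in human lung primary bronchial epithelial cells: IL-1a by ELISA at 24 h after dosing, with bidirectional fitting against DMSO.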
# [6] = read-out: Monocyte Chemoattractant Protein-1 (MCP1), CCL2 (gene 6347); test: BSK_3C_MCP1: BioMAP Diversity Plus: 3C Assay for Monocyte Chemoattractant Protein-1 (MCP1) Biomarker Activity (AID 2283017; active = hit-call score of the fitted dose curve at least 0.9, where 1 is the maximum; inactive = score below 0.9); settings: primary human endothelial cells (HUVEC); actives raise or lower the signal
# In short: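 Primary human umbilical vein endothelial cells (3C system) were exposed to test chemical for 24 h, after which MCP-1 was quantified by ELISA. Activity was fitted bidirectionally against DMSO as negative control and baseline.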
# [7] = read-out: Human Leukocyte Antigen - DR isotype (HLADR), HLA-DRA (gene 3122); test: BSK_3C_HLADR: BioMAP Diversity Plus: 3C Assay for Human Leukocyte Antigen - DR isotype (HLADR) Biomarker Activity (AID 2283019; active = hit-call score of the fitted dose curve at least 0.9, where 1 is the maximum; inactive = score below 0.9;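 for outcome: ELISA of cell-surface HLA-DR on HUVEC 24 h after dosing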); settings: primary human endothelial cells (HUVEC); actives raise or lower the signal
# In short: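 Primary human umbilical vein endothelial cells (3C system) were dosed with compound and cell-surface HLA-DR was quantified by ELISA at 24 h. Activity was fitted bidirectionally against DMSO as negative control and baseline.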
# [8] = read-out: Interleukin-8 (IL8), CXCL8 (gene 3576); test: BSK_3C_IL8: BioMAP Diversity Plus: 3C Assay for Interleukin-8 (IL8) Biomarker Activity (AID 2283020; active = hit-call score of the fitted dose curve at least 0.9, where 1 is the maximum; inactive = score below 0.9); settings: primary human endothelial cells (HUVEC); actives raise or lower the signal
# In short: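 Using DMSO-treated wells as the baseline, bidirectional curve fitting was applied to ELISA-measured IL-8 from human umbilical vein endothelial cultures sampled 24 h after compound addition.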
# [9] = read-out: Monokine induced gamma interferon (MIG), CXCL9 (gene 4283); test: BSK_3C_MIG: BioMAP Diversity Plus: 3C Assay for Monokine induced gamma interferon (MIG) Biomarker Activity (AID 2283021; active = hit-call score of the fitted dose curve at least 0.9, where 1 is the maximum; inactive = score below 0.9;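 for AC50: MIG protein level measured by immunoassay in the treated endothelial cultures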); settings: primary human endothelial cells (HUVEC); actives raise or lower the signal
# In short: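 ELISA-measured MIG in dosed HUVEC 3C cultures at 24 h, analysed by bidirectional fitting with DMSO defining baseline activity.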
# Chain of E-selectin (Homo sapiens) (P16581 whole entry, looked up): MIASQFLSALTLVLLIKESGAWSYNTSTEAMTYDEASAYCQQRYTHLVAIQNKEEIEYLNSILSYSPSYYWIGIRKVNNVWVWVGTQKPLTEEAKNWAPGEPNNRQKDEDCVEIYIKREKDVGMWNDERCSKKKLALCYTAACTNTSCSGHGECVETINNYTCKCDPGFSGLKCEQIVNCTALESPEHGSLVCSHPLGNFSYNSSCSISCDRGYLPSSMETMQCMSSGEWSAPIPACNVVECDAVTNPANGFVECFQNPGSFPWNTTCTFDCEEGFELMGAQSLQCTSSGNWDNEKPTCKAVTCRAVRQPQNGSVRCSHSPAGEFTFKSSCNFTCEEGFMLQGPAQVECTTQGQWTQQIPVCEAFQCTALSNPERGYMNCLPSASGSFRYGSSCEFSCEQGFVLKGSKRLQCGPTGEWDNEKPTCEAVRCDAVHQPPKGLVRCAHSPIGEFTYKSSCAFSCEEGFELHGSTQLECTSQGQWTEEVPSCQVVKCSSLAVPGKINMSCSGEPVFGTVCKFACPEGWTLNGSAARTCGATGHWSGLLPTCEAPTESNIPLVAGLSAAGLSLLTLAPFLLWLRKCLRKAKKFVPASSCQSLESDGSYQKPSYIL
smiles,measurement,setting,value
C[Si](C)O[Si](C)(C)O[Si](C)(C)O[Si](C)C,outcome,[1],inactive
same,outcome,[2],inactive
same,outcome,[3],inactive
OCCN(CCO)c1ccccc1,outcome,[1],inactive
same,outcome,[2],inactive
same,outcome,[3],inactive
CC(=O)c1ccc2c(c1)CCCC2,outcome,[1],inactive
same,AC50,[2],42.9 µM (active)
same,outcome,[3],inactive
CC(=O)[C@@]1(O)CC[C@H]2[C@@H]3C[C@H](C)C4=CC(=O)C=C[C@]4(C)[C@@]3(F)[C@@H](O)C[C@@]21C,outcome,[1],inactive
same,outcome,[2],inactive
same,outcome,[3],inactive
O=C(O)CCCC[C@@H]1SC[C@@H]2NC(=O)N[C@@H]21,outcome,[1],inactive
same,outcome,[2],inactive
same,outcome,[3],inactive
O=c1[nH]nc(-c2ccc([N+](=O)[O-])o2)o1,outcome,[1],inactive
same,outcome,[2],inactive
same,outcome,[3],inactive
CCN(Cc1cccc(S(=O)(=O)O)c1)c1ccc(C(=C2C=CC(=[N+](CC)Cc3cccc(S(=O)(=O)[O-])c3)C=C2)c2ccccc2)cc1,outcome,[1],inactive
same,outcome,[2],inactive
same,outcome,[3],inactive
CCN(CCO)c1cccc(C)c1,outcome,[1],inactive
same,outcome,[2],inactive
Nc1ccc(Oc2ccc(N)c(N)c2)cc1,outcome,[1],inactive
same,outcome,[2],inactive
same,outcome,[3],inactive
CCCCCCCCCCC=CC#N,outcome,[1],inactive
same,AC50,[2],49.2 µM (active)
same,outcome,[3],inactive
CC=CC(F)(F)C(F)(F)C(F)(F)F,outcome,[1],inactive
same,outcome,[2],inactive
same,outcome,[3],inactive
CC(C)(C)C(=O)C=Cc1ccc(Cl)cc1,outcome,[1],inactive
same,AC50,[2],24.4 µM (active)
same,outcome,[3],inactive
ON(Cc1ccccc1)Cc1ccccc1,outcome,[1],inactive
same,outcome,[2],inactive
same,outcome,[3],inactive
CCCCCCCC/C=C\CCCCCCCC(=O)O,outcome,[1],inactive
same,AC50,[2],68 µM (active)
same,outcome,[3],inactive
CNC(=S)NN,outcome,[1],inactive
same,outcome,[2],inactive
same,outcome,[3],inactive
CC1(C)O[C@@H]2C[C@H]3[C@@H]4C[C@H](F)C5=CC(=O)CC[C@]5(C)[C@H]4[C@@H](O)C[C@]3(C)[C@]2(C(=O)CO)O1,outcome,[1],inactive
same,AC50,[2],31.8 µM (active)
same,outcome,[3],inactive
CCOC(=O)Cc1cccc2ccccc12,outcome,[1],inactive
same,AC50,[2],89.4 µM (active)
same,outcome,[3],inactive
C=CC(C)(CCC=C(C)C)OC(=O)CC(C)C (stereo not drawn),outcome,[1],inactive
same,AC50,[2],30.5 µM (active)
same,outcome,[3],inactive
CC1(C)O[C@@H]2C[C@H]3[C@@H]4C[C@H](F)C5=CC(=O)C=C[C@]5(C)[C@@]4(F)[C@@H](O)C[C@]3(C)[C@]2(C(=O)CO)O1,outcome,[1],inactive
same,outcome,[2],inactive
same,outcome,[3],inactive
CC(=O)C=CC1C(C)=CCC(C)C1(C)C (stereo not drawn),outcome,[1],inactive
same,AC50,[2],68.5 µM (active)
same,outcome,[3],inactive
O=C1c2cccc(O)c2C(=O)c2c(O)cc(CO)cc21,outcome,[1],inactive
same,outcome,[2],inactive
same,outcome,[3],inactive
Cc1cc(C)c(C)c(O)c1,outcome,[1],inactive
same,outcome,[2],inactive
same,outcome,[3],inactive
O=C(Nc1ccccc1)c1ccccc1O,outcome,[1],inactive
same,outcome,[2],inactive
same,outcome,[3],inactive
CC(C)C1=CC2=CC[C@@H]3[C@](C)(CCC[C@@]3(C)C(=O)O)[C@H]2CC1,outcome,[1],inactive
same,outcome,[2],inactive
same,outcome,[3],inactive
CC(CC=O)CCCC(C)(C)O (stereo not drawn),outcome,[1],inactive
same,outcome,[2],inactive
same,outcome,[3],inactive
CN(C)c1ccc(C(=N)c2ccc(N(C)C)cc2)cc1,outcome,[1],inactive
same,outcome,[2],inactive
same,outcome,[3],inactive
CN(C)CCCN(C)C,outcome,[1],inactive
same,outcome,[3],inactive
O=C1CCCC1,outcome,[1],inactive
same,outcome,[2],inactive
same,outcome,[3],inactive
CCCCCCCCCCCSCC(=O)O,outcome,[1],inactive
same,AC50,[2],11.5 µM (active)
same,outcome,[3],inactive
CC(C)(c1cc(Br)c(OCCO)c(Br)c1)c1cc(Br)c(OCCO)c(Br)c1,AC50,[1],81 µM (active)
same,outcome,[3],inactive
same,AC50,[4],16.2 µM (active)
same,outcome,[5],inactive
same,AC50,[6],11.7 µM (active)
same,AC50,[7],18.6 µM (active)
same,AC50,[8],16.2 µM (active)
same,AC50,[9],27.6 µM (active)
N#[N+]c1ccc2c(S(=O)(=O)[O-])cccc2c1O,outcome,[1],inactive
same,outcome,[2],inactive
same,outcome,[3],inactive
same,outcome,[4],inactive
same,outcome,[5],inactive
same,outcome,[6],inactive
same,outcome,[7],inactive
same,outcome,[8],inactive
same,outcome,[9],inactive
O=C(Nc1ccccc1SSc1ccccc1NC(=O)c1ccccc1)c1ccccc1,outcome,[1],inactive
same,outcome,[2],inactive
same,outcome,[3],inactive
same,outcome,[4],inactive
same,outcome,[5],inactive
same,AC50,[6],8.27 µM (active)
same,AC50,[7],10 µM (active)
same,outcome,[8],inactive
same,outcome,[9],inactive
Cc1ccccc1C,outcome,[1],inactive
same,outcome,[3],inactive
C=CCOCC(O)CCl (stereo not drawn),outcome,[1],inactive
same,outcome,[2],inactive
same,outcome,[4],inactive
same,outcome,[5],inactive
same,outcome,[6],inactive
same,outcome,[7],inactive
same,outcome,[8],inactive
same,outcome,[9],inactive
CCCCCCCCCCCCCCCC[N+](C)(C)CC,outcome,[1],inactive
same,AC50,[2],13 µM (active)
same,AC50,[3],12.1 µM (active)
same,AC50,[4],3.48 µM (active)
same,AC50,[5],7.31 µM (active)
same,AC50,[6],2.66 µM (active)
same,AC50,[7],0.932 µM (active)
same,AC50,[8],3.73 µM (active)
same,AC50,[9],4.05 µM (active)
C=CC(C)(CCC=C(C)C)OC(=O)C(C)C (stereo not drawn),outcome,[1],inactive
same,AC50,[2],57.4 µM (active)
same,outcome,[3],inactive
O=C(O)c1ccccc1Nc1cccc(C(F)(F)F)c1,outcome,[1],inactive
same,outcome,[3],inactive
CN1C(=O)N(C)C(O)C1O (stereo not drawn),outcome,[1],inactive
same,outcome,[2],inactive
same,outcome,[4],inactive
same,outcome,[5],inactive
same,outcome,[6],inactive
same,outcome,[7],inactive
same,outcome,[8],inactive
same,outcome,[9],inactive
